The results in this text go back to PubChem BioAssay (Tox21).

The nature of assay [1]: qHTS assay to identify small molecule antagonists of the estrogen related receptor (ERR) signaling pathway from Tox21 library - cell viability counter screen (AID 1224834). Also: nearly all actives have a fitted effect of over 30% in size. The method in brief:
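In this quantitative HTS format, ERR cells receive compounds in DMSO and are incubated for 17.5 h at 37 C. Live-cell protease activity is then detected with CellTiter-Fluor.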

Assay [2] deals with Luciferin 4-monooxygenase (Photinus pyralis) (UniProt P08659). As to the kind of experiment: qHTS assay to identify small molecule inhibitors of firefly luciferase (AID 1224835). Also: nearly all actives have a fitted effect of over 25% in size. Also: potency is read from the fitted curve at half-maximal effect. The method in brief: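 Quantitative HTS format; KM concentrations of both substrates. Purified P. pyralis FLuc activity quantified from luminescence images.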
Chain of Luciferin 4-monooxygenase (Photinus pyralis) (P08659 whole entry, looked up): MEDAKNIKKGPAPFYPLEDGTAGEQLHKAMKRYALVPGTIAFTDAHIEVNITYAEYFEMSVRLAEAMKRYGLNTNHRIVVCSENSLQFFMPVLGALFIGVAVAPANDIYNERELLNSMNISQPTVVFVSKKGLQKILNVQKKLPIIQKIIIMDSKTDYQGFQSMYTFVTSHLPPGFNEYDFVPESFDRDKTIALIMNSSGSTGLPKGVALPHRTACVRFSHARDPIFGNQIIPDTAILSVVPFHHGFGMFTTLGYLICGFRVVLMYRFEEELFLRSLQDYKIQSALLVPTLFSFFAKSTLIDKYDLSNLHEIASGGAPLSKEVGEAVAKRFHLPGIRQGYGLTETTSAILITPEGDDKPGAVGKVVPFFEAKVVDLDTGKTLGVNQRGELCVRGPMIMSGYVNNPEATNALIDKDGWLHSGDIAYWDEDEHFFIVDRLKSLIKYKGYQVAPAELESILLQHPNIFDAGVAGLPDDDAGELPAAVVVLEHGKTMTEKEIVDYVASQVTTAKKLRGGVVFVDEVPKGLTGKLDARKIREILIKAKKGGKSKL
Background: Quantitative high-throughput screening tests each substance at several concentrations.

The nature of assay [3]: qHTS assay to identify small molecule agonists of the constitutive androstane receptor (CAR) signaling pathway - cell viability counter screen (AID 1224836). Also: series mostly up to about 92 µM; nearly all actives have a fitted effect of over 45% in size. The method in brief: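 HepG2 cells stably carrying hCAR and a CYP2B6-2.2kb reporter were plated 4 h, then given compounds at 15 concentrations plus PK11195 (final 0.75 uM). After 23 h at 37 C, viability was read by CellTiter-Fluor fluorescence.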

Assay [4] in a line: qHTS assay to identify small molecule antagonists of the constitutive androstane receptor (CAR) signaling pathway - cell viability counter screen (AID 1224837). Also: series mostly up to about 92 µM; nearly all actives have a fitted effect of over 45% in size. In a few lines:
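In quantitative HTS format, compounds at 15 concentrations were applied to HepG2 cells double-transfected with hCAR and CYP2B6-2.2kb under 50 nM CITCO stimulation; live-cell protease activity was read after 23 hr via CellTiter-Fluor.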

Assay [5] deals with Nuclear receptor subfamily 1 group I member 3 (Homo sapiens) (UniProt Q14994). As to the kind of experiment: qHTS assay to identify small molecule antagonists of the constitutive androstane receptor (CAR) signaling pathway (AID 1224838). Also: nearly all actives have a fitted effect of over 40% in size. In a few lines: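 CITCO-stimulated (50 nM final) HepG2 cells stably transfected with hCAR and CYP2B6-2.2kb luciferase were exposed to compounds at 15 concentrations for 24 h at 37 C/5% CO2. A luciferase reagent was added and luminescence recorded after 30 min.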
Chain of Nuclear receptor subfamily 1 group I member 3 (Homo sapiens) (Q14994 whole entry, looked up): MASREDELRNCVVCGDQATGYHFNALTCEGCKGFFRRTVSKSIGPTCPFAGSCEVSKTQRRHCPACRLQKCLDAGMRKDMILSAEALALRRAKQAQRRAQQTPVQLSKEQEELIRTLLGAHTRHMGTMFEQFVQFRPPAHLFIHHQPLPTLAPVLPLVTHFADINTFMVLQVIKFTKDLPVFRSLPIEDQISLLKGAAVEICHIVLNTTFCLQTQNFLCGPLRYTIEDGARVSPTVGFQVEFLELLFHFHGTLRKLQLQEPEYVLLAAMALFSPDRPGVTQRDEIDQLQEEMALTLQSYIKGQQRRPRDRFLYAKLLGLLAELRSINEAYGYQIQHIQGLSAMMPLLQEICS

For assay [6] the target is unchanged. As to the kind of experiment: qHTS assay to identify small molecule agonists of the constitutive androstane receptor (CAR) signaling pathway (AID 1224839). Also: nearly all actives have a fitted effect of over 15% in size. Also: potency is read from the fitted curve at half-maximal effect. As to activation: series mostly up to about 92 µM. In a few lines:
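HepG2 cells stably expressing hCAR and a CYP2B6-2.2kb luciferase reporter were treated with compounds at 15 concentrations plus 0.75 uM PK11195 (final) for 24 h at 37 C; luminescence was read after ONE-Glo addition.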

Assay [7] is described as follows: qHTS assay to identify small molecule antagonists of the estrogen related receptor signaling pathway with the pleiotropic PPARgamma coactivator (PGC) from Tox21 10K library - cell viability counter screen (AID 1224840; active = well fitted cell-killing curve with a large enough effect in the repeat runs, not every such curve was filed as active; also: nearly all actives have a fitted effect of over 40% in size). The method in brief: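 Viability counter screen, PGC/ERR cells: 17.5 h compound exposure at 37 C, CellTiter-Fluor fluorescence endpoint.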
A short description of assay [8]: qHTS assay to identify small molecule antagonists of the estrogen related receptor signaling pathway with the pleiotropic PPARgamma coactivator (PGC) from Tox21 10K library (AID 1224841; call rule not given here; also: series mostly up to about 92 µM; actives are mostly falling curves and most rising ones were filed inactive; nearly all actives have a fitted effect of over 50% in size). The method in brief:
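In the PGC/ERR line, DMSO solutions of test chemicals are pin-delivered to 2,000 cells/well six hours after dispensing. Following eighteen hours' incubation, One-Glo reagent is added and luminescence recorded.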

Assay [9] in a line: qHTS assay to identify small molecule agonists of the estrogen related receptor signaling pathway with the pleiotropic PPARgamma coactivator (PGC) from Tox21 10K library (AID 1224842). Also: nearly all actives have a fitted effect of over 15% in size. The method in brief:
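PGC/ERR reporter cells (NTP line) were seeded 2,000 per well, rested 6 h at 37 C/5% CO2, then pin-dosed with compounds in DMSO for 18 h at 37 C; luciferase read by One-Glo luminescence after 30 min at room temperature.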

Assay [10] has as its target Thyrotropin receptor (Homo sapiens) (UniProt P16473). As to the kind of experiment: qHTS assay to identify small molecule agonists of the thyroid stimulating hormone receptor (TSHR) signaling pathway (AID 1224843; calls by dose curve; also: nearly all actives have a fitted effect of over 45% in size; also: potency is read from the fitted curve at half-maximal effect). In a few lines: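 Compounds are titrated over 15 concentrations, in triplicate, onto TSHR-HEK293 cells seeded at 800/well. Plates sit 30 min at room temperature before cAMP-d2 and anti-cAMP cryptate are added; signal is read after a further hour.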

The nature of assay [11]: qHTS assay to identify small molecule agonists of the hypoxia (HIF-1) signaling pathway - cell viability counter screen (AID 1224844; calls by dose curve; also: nearly all actives have a fitted effect of over 50% in size). In a few lines:
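Same wells as the HIF-1 reporter screen; ME-180 cells carrying HRE-bla, 17 hr treatment at 37C; CellTiter-Glo luminescence read after 30 min at room temperature.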

Assay [12] can be described thus: qHTS assay to identify small molecule agonists of H2AX (AID 1224845; active = well fitted activation curve with a large enough effect in the signal ratio in the repeat runs, not every such curve was filed as active; the % refers to the signal ratio). The method in brief: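 Wild-type CHO-K1 cells plated overnight, then exposed 3 hr at 37C to compounds at 15 concentrations (0.76% DMSO). Lysed, then HTRF anti-pH2AX(S139)-cryptate/anti-H2AX-d2 detection after 24 hr at room temperature; emissions 665 and 620 nm.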
A short description of assay [13]: qHTS assay to identify small molecule agonists of the hypoxia (HIF-1) signaling pathway (AID 1224846; active = well fitted activation curve with a large enough effect in the signal ratio in the repeat runs, not every such curve was filed as active; the % refers to the signal ratio). The method in brief:
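In ME-180 cells bearing an HRE-bla construct, 17 h treatment with DMSO-dissolved compounds at 37C was followed by CCF4-AM loading to quantify reporter induction.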

The nature of assay [14]: qHTS assay to identify small molecule agonists of H2AX - cell viability counter screen (AID 1224847; calls by dose curve; also: top concentration of the series differs between compounds; nearly all actives have a fitted effect of over 30% in size). In a few lines:
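Wild-type CHO-K1 cells (10% FBS medium) were plated overnight at 37C, exposed to compounds at 15 concentrations for 3 hr at 37C (0.76% DMSO final), and viability was read as CellTiter-Glo luminescence after 30 min at room temperature.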

Assay [15] is described as follows: qHTS assay to identify small molecule antagonists of the estrogen related receptor (ERR) signaling pathway from Tox21 library (AID 1224848). Also: nearly all actives have a fitted effect of over 50% in size. The method in brief:
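First, 2,000 ERR cells per well were plated and held 6 h at 37 C/5% CO2. Next, compounds in DMSO were pinned in and left 18 h at 37 C. Finally, ONE-Glo was added and luminescence read after 30 min at room temperature.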

A short description of assay [16]: qHTS RealTime-Glo MT Cell Viability Assay in HepG2 cells - 24 hour (AID 1224867). Also: nearly all actives have a fitted effect of over 50% in size. In a few lines: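 Compound treatment began 5 h after plating HepG2 cells (600/well) with NanoLuc luciferase and prosubstrate. Plates stayed at 37 C for 40 h; luminescence was captured at six time points, 0 h through 40 h.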
Assay [17] can be described thus: qHTS RealTime-Glo MT Cell Viability Assay in HEK293 cells - 32 hour (AID 1224868). Also: nearly all actives have a fitted effect of over 50% in size. Also: potency is read from the fitted curve at half-maximal effect. In a few lines:
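Quantitative high-throughput screen of the Tox21 10K library in HEK293: cells and RealTime-Glo reagents plated together, compound added at 5 h, luminescence monitored through 40 h at 37 C.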

Assay [18] in a line: A CellTox Green Cytotoxicity Assay to monitor cytotoxicity in HEK293 cells - 0 hour (AID 1224869). Also: nearly all actives have a fitted effect of over 50% in size. In a few lines:
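Homogeneous no-lysis format: HEK293 cell suspension mixed with CellTox Green reagent, seeded, incubated 5 h at 37 C/5% CO2, then dosed by pintool with compound in DMSO.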

The structures appear in SMILES notation. Several values for one entry are separate records, joined by “and”; a condition that tells them apart may be missing. Equal entries are not always repeated. Inconclusive results are not listed. The source holds several records for some structures; these can differ, active in one and inactive in another. Activity calls are given as the source filed them. Unless noted, calls follow the shape of the dose curve; as a rule, active = well fitted curve in the direction sought with a large enough effect in the repeat runs; inconclusive = weak or mixed curves; inactive = no such curve, though single readings can be large; an effect the other way counts as inactive or inconclusive.

Chain of Thyrotropin receptor (Homo sapiens) (P16473 whole entry, looked up): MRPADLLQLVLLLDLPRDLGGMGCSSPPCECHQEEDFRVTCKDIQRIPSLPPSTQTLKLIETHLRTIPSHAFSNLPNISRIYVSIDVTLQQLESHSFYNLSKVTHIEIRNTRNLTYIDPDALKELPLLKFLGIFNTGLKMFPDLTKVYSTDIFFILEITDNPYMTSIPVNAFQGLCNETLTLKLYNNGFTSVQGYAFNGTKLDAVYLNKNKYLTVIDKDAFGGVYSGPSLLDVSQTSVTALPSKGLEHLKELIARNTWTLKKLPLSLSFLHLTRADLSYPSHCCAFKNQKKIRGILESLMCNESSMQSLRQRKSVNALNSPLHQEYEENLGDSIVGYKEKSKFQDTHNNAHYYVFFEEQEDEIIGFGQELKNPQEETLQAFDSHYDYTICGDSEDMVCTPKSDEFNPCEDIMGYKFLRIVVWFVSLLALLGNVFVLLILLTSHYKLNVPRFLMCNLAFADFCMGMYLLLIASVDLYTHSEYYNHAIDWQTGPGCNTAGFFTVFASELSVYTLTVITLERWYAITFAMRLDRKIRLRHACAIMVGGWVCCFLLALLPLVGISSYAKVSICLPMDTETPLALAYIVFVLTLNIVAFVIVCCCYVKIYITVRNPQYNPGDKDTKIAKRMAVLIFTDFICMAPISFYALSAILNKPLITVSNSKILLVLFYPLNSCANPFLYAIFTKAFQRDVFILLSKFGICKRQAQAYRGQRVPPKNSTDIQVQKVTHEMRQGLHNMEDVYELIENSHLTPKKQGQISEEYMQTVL

For the compound `CCCCCCCC(=O)OCC(O)CO` (configuration not stated), the Potency result in assay [1], in assay [2], in [3], in assay [4], in [5] and in assay [6] was “inactive” in each case. In addition, the Potency entry in [7], in assay [8], in [9], in [10], in assay [11] and in [12] was “inactive” each time. For the same compound, the Potency entry in assay [14], in assay [15], in [17] and in assay [18] was “inactive” each time. In addition, the call in assay [13] and in [16] was inactive.
In the case of `N[C@@H](Cc1c[nH]c2ccc(O)cc12)C(=O)O`, the Potency entry in assay [1], in [3], in [4], in [5], in assay [6] and in [7] was “inactive” each time. For the same compound, the Potency entry in assay [10], in [12], in assay [14], in [17] and in [18] was “inactive” in each case. Besides, the Potency in [2] was 34.6 µM (active) and inactive. For the same compound, the compound was called inactive in assay [13] and in assay [16].
On to `O=c1c(-c2ccc(O)cc2)coc2cc(O)cc(O)c12`, for which the Potency entry in [1], in assay [3], in [4], in assay [5], in assay [7] and in assay [10] was “inactive” throughout. Moreover, the Potency result in [11], in assay [14] and in assay [18] was “inactive” throughout. For the same compound, the Potency in assay [2] is 13.9 µM (active) and 11.2 µM (active) and 9.77 µM (active); in [6], 15.1 µM (active) and 9.69 µM (active) and 13.3 µM (active); in assay [17] it was 24.5 µM (active). Besides, the result in [13] and in assay [16] was inactive.
As to `CC(=O)OC/C=C(C)/C=C/C=C(C)/C=C/C1=C(C)CCCC1(C)C`, the Potency entry in assay [1], in assay [2], in assay [3], in [4], in assay [5] and in assay [6] was “inactive” in each case. For the same compound, the Potency entry in [7], in assay [10], in assay [12], in [14], in assay [17] and in assay [18] was “inactive” each time. The call in [13] and in assay [16] was inactive.
For the compound `CCCCC/C(C=O)=C\c1ccccc1`, the Potency entry in assay [1], in assay [2], in assay [3], in assay [4], in [5] and in [6] was “inactive” each time. In addition, the Potency entry in assay [7], in [10], in assay [12], in [14], in assay [17] and in [18] was “inactive” each time. For the same compound, the result in assay [13] and in assay [16] was inactive.
For `COc1ccccc1NC(=O)CC(C)=O`, the Potency result in [1], in [2], in assay [3], in assay [4], in [5] and in assay [6] was “inactive” throughout. Moreover, the Potency entry in [7], in [10], in [12], in assay [14], in [17] and in assay [18] was “inactive” in each case. The compound was called inactive in assay [13] and in [16].
`NC(=O)c1ccc([N+](=O)[O-])cc1Cl`: the Potency result in [1], in [2], in [3], in assay [4], in assay [5] and in assay [6] was “inactive” in each case. In addition, the Potency result in [7], in assay [10], in assay [11], in assay [12], in [14] and in assay [17] was “inactive” throughout. Further, the Potency entry in [18] was “inactive”. Also, the compound was classed as inactive in [13] and in [16].
On to `CC(C)(C)NCC(O)c1ccc(O)c(CO)c1` (configuration not stated), for which the Potency result in [1], in assay [2], in [3], in assay [4], in assay [5] and in assay [6] was “inactive” in each case. For the same compound, the Potency result in [7], in assay [12], in assay [14], in [17] and in [18] was “inactive” in each case. For the same compound, the Potency in assay [10] is 60.7 nM (active) and 37.6 nM (active). Besides, the call in assay [13] and in assay [16] was inactive.
